“And” between values parts separate entries of the source, which are not always exact repeats. Equal values may be shown once. Records with an inconclusive call do not appear. Some compounds were tested as several samples or in several runs, with calls that do not always agree. Unmarked numbers belong to inactive results. The source made the active and inactive calls. Calls come from the whole dose curve; as a rule, active = well fitted inhibition curve with a large enough effect; inconclusive = small, poorly fitted or top-dose-only effect; inactive = flat fitted curve, though single readings scatter.

From PubChem BioAssay (NCATS) come the findings set out here.
% is set by controls: 0 for no effect and ±100 for the full control effect; potency is the fitted concentration of half-maximal effect.

This assay deals with KB-3-1. Nature of the assay: Cytotoxic Profiling of Annotated Libraries Using Quantitative High-Throughput Screening (AID 1296008). Note: nearly all actives have a fitted effect of over 60% in size. The note with it: Five cell lines viability, CellTiter-Glo ATP luminescence, 48-72 h; max response: hits give low values. The source says: Cell-based phenotypic screening is a commonly used approach to discover biological pathways, novel drug targets, chemical probes and high-quality hit-to-lead molecules. Many hits identified from high-throughput screening campaign are ruled out through a series of follow-up potency, selectivity/specificity, and cytotoxicity assays. Prioritization of molecules with little or no cytotoxicity for a more in-depth downstream evaluation influence the future direction of projects, so cytotoxicity profiling of the screening libraries at early stage is essential for increasing the likelihood of candidate success. […] For the annotated library, we also examined the primary targets and mechanistic pathways regularly associated with cell death. To our knowledge, this is the first study to use high-throughput screening to profile large libraries for cytotoxicity assessment in both normal and cancer cell lines. In summary, the results generated here constitutes a valuable resource for the scientific community and provides insight on identifying cytotoxic compounds with particular mechanisms of action, and prioritizing compounds with suitable cytotoxicity profile for further evaluation.
A pintool (Kalypsys) was used to transfer 23 nL of compound solution to the 1536-well assay plates. After 48 or 72 hr incubation at 37 degree Celsius, 5% CO2 and 95% humidity, 2.5 uL of CellTiter-Glo (Promega) was dispensed into each well using a dispenser (Aspect Automation, St. Paul, MN) with solenoid valves (Lee Valves, Westbrook CT). Plates were left at room temperature for 10 min before imaging the ATP-coupled luminescence using a ViewLux microplate imager (PerkinElmer, Waltham, MA).
(Cellular ATP, detected with luciferase, serves as a proxy for viable cell number.)
Turning to `NC(=O)NNc1ccccc1`, the max response is 13.6% and -2.9%.
For `NC(CSCC(=O)O)C(=O)O` (stereo not given), the max response was -5.75%.
On the same count and under the same terms, next, `COC(=O)[C@H]1[C@H]2C[C@@H]3c4[nH]c5cc(OC)ccc5c4CCN3C[C@H]2C[C@@H](OC(=O)COc2ccc(OC)cc2)[C@@H]1OC`: 0.718%.
Same read-out and setting: the result for `CC1(C)[C@@H]2CC[C@@]1(C)C(=O)C2` reads -13.1%.
As for `Cc1cc2nc3c(=O)[nH]c(=O)nc-3n(C[C@H](O)[C@H](O)[C@H](O)CO)c2cc1C`, the max response was -1.52% and 0.485%.
With `CCN(CC)CCSC(=O)C(c1ccccc1)c1ccccc1`, the max response was 12.2% and -4.64%.
Take `O=C(O)c1ccccc1O`: the max response is 7.74% and -13.4%.
On to `CN1CCC[C@@H]1Cc1c[nH]c2ccc(CCS(=O)(=O)c3ccccc3)cc12`, for which the max response is -5.28% and the molecule was called inactive.
On to `C[C@H](NC(CCc1ccccc1)C(=O)O)C(=O)N1CCC[C@H]1C(=O)O` (stereo not given in full), for which the max response was -16.2%.
Same read-out and setting: the result for `CC1(C)Oc2ccc(C#N)cc2[C@@H](N2CCCC2=O)[C@@H]1O` reads -0.98% and -8.03%.
On the same count and under the same terms, next, `Oc1cn2c(n1)Nc1ccc(Cl)c(Cl)c1C2`: -2.96% and -14.6%.
Still for that read-out and setting: the result for `O=C(O)[C@@H]1CSCN1` reads 0.966%; that for `Cc1cc(CC(=O)O)n(C)c1C(=O)c1ccc(Cl)cc1`, -2.26% and -15.1%.
For the molecule `COc1ccc2[nH]c(S(=O)Cc3ncc(C)c(OC)c3C)nc2n1` (stereo not given), the call was inactive and the max response was 2.51%.
As for `O=C(O)CN1C(=O)c2cccc3cccc(c23)C1=O`, the max response was -7.36%.
Same read-out and setting: the result for `CC(=O)Oc1ccc(C2(c3ccc(OC(C)=O)cc3)C(=O)Nc3ccccc32)cc1` reads -1.67% and 11.5%.
Take `CC(C(O)c1ccc(O)cc1)N1CCC(Cc2ccccc2)CC1` (stereo not given): the max response is -5.14% and the call was inactive.
As for `CNCCC(Oc1ccc(C(F)(F)F)cc1)c1ccccc1` (stereo not given), the max response was 2.04%.
Still for that read-out and setting: the result for `O=C1O[C@H](CO)[C@@H](O)[C@H](O)[C@H]1O` reads 25.2%; that for `CC(=O)c1ccc2c(c1)N(CCCN(C)C)c1ccccc1S2`, -1.52%.
On the same count and under the same terms, the result for `COc1ccc(S(=O)(=O)Nc2nnc(CC(C)C)s2)cc1` reads -8.69% and 6.78%; that for `CCN(CC)CCNC(C(=O)OCCC(C)C)c1ccccc1` (stereo not given), 11.9%; that for `Cc1ccc2nc(N)[nH]c(=O)c2c1Sc1ccncc1`, -5.1%.
`CCCCOc1cc(C(=O)OCCN(CC)CC)ccc1N`: the Potency is 4.95 µM (active) and the max response was 6.85%.
Consider `Cc1cc2c(cc1S(N)(=O)=O)S(=O)(=O)CCC2`, for which the max response was -2.22%.
On the same count and under the same terms, the result for `N[C@H]1C(O)O[C@H](CO)[C@@H](O)[C@@H]1O` (stereo not given in full) reads 2.62%.
Same read-out and setting: the result for `CCN(CC)CCOC(=O)C1(C2CCCCC2)CCCCC1` reads -11.2%; that for `CC1=C(/C=C/C(C)=C/C=C/C(C)=C/C(=O)O)C(C)(C)CCC1`, -14.5%; that for `Cn1cc[nH]c1=S`, 10.2%.
On the same count and under the same terms, the result for `c1ccc(CN(CC2=NCCN2)c2ccccc2)cc1` reads -11.4% and 8.49%.
For `Nc1ccc(S(=O)(=O)Nc2nccs2)cc1`, the molecule was classed as inactive and the max response is -16.1%.
`CC(C)C(=O)c1c(C(C)C)nn2ccccc12`: the max response is -2.88%.
Consider `Cc1cc(C(C#N)c2ccc(Cl)cc2)c(Cl)cc1NC(=O)c1cc(I)cc(I)c1O` (stereo not given), for which the result was inactive.
For `Oc1cccc(O)c1`, the max response is -21.4%.
On the same count and under the same terms, the result for `CC(C)(C)C(=O)NCCCC(=O)O` reads -0.595%.
